Compounds without any hit were thinned out: in the full panel of roughly 83,000, 20% have a hit.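 Each cell line was grown in a 96-well plate and treated with one concentration of compound for 48 hours. Values below 10 were considered active.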 Unmarked numbers belong to inactive results. Active and inactive are the calls of the source.

In this test the test system is UACC-62 melanoma. In words: NCI-60 one-dose screen, 48 h (100 = growth as untreated, 0 = no growth, -100 = all killed). The settings on record: 10 µM unless noted. Here is the method:
Growth inhibition of the UACC-62 human tumor cell line is measured as a screen for anti-cancer activity. Cells are grown in 96 well plates and exposed to the test compound for 48 hours. Compounds are tested at a single concentration, which is 10^-5 M for most compounds. The reported endpoint is percent growth (GI% or GIPRCNT), where numbers from 0 - 100% represent growth inhibition, and numbers from -100% - 0 represent cell death. For example, a value of 40 represents 60% growth inhibition. A value of 0 means no net growth occurred over the course of the experiment. A value of -40 indicates 40% of cells at the beginning of the experiment died by the end of the experiment. A value of -100 means all cells are dead at the end of the experiment.
NCI-60 Human Tumor Cell Lines Screen was performed using the standard one-dose NCI protocol, which is described in more detail at https://dtp.cancer.gov/discovery_development/nci-60/default.htm.
Compounds with GIPRCNT values below 10 were considered active. Activity score was based on GIPRCNT using the following formula: […]
Score is 0 for GIPRCNT values of 100 or above, 50 for GIPRCNT values of 0, and 100 for GIPRCNT values of -100.
In the case of `O=C(Nc1ccc(F)cc1F)c1cc(F)ccc1O`, the growth was -0.318% (active).
For `CC(=O)OC[C@H]1OC(Sc2sc(C(=O)c3ccc(Cl)cc3)c(N)c2-c2nc3ccccc3s2)[C@H](OC(C)=O)[C@@H](OC(C)=O)[C@@H]1OC(C)=O` (stereo not given in full) the value was 97.9%.
As for `Cc1c(C(=O)NCCN2CCOCC2)cn2ncnc(Oc3ccc(NC(=O)Nc4ccc(Cl)c(C(F)(F)F)c4)cc3)c12`, the growth is 14.8%.
Take `COc1ccc(/C=C(\C#N)n2nnc3c(F)cccc32)cc1`: the growth is 29.5%.
`Cc1ccc2nc(NC(=O)CSc3nc(Cl)c(C#N)c(-c4ccccc4)n3)sc2c1`: the growth was 88.3%.
As for `Fc1cc(-c2nnc3n2NC(=Nc2ccc(Cl)cc2)CS3)c(Cl)cc1Cl`, the growth was 81.4%.
Regarding `O=C(Nc1ccc(Br)cc1F)c1cc(Br)ccc1O`, the growth is -31.4% (active).
The same measure for `COc1cc(C(=O)c2cnc(-c3cccc4[nH]ccc34)[nH]2)cc(OC)c1OC`: 39.3%.
For the compound `O=C(Nn1c(NCC(=O)N2c3ccccc3Sc3ccccc32)nnc1-c1ccc(O)cc1)c1ccccc1`, the growth was 98.9%.
For `CS(=O)(=O)Nc1cc(-c2ccc3ncnc(Nc4cccc(Cl)c4F)c3c2)cnc1Cl` the value was 8.37% (active).
On to `COc1ccc(CNC(=O)[C@H](O)[C@@H](N)Cc2ccccc2)cc1`, for which the growth is 96.6%.
For `COc1cc(C)c(Cc2cnc(N)nc2N)cc1OC` the value was 99.5%.
On to `C#C[C@]1(O)CC[C@H]2[C@@H]3CC=C4c5sc(Nc6cc(F)ccc6F)nc5CC[C@]4(C)[C@H]3CC[C@@]21C`, for which the growth was -36.2% (active).
For the compound `NC(=O)Nc1ccc2ncnc(Nc3ccc(Cl)cc3)c2c1`, the growth was 87.9%.
As to `Cc1ccc(NC2=C(Cl)C(=O)c3nc(C)ccc3C2=O)cc1`, the growth was -70.4% (active).
Consider `COc1ccc(C(=O)COC(=O)[C@H](C[Se][Se]C[C@H](NC(=O)c2ccc(Br)cc2F)C(=O)OCC(=O)c2ccc(OC)cc2)NC(=O)c2ccc(Br)cc2F)cc1`, for which the growth was -89.5% (active).
For the compound `CN1C(=C2C(=O)OC(C)(C)OC2=O)CCC1C(=O)NCc1ccc(Cl)cc1Cl` (stereo not given), the growth was 86.9%.
For `CN(C(=O)NCc1cccc(F)c1Cl)[C@H](COC(=O)Nc1cc2ccccc2cn1)CC(O)CO` (stereo not given in full) the value was 106%; for `Cc1ccc(/C=C(\C#N)n2nc3cccc(F)c3n2)cc1`, 83.7%.
Take `CCOC(=O)c1cn2ncnc(Oc3ccc(NC(=O)NCCN(C)C)c(Cl)c3)c2c1C`: the growth was 21.7%.
On to `c1ccc(-c2nc3sc(-c4ccccc4)cn3n2)cc1`, for which the growth was 66.9%.
Regarding `CNC(=O)c1cc(-n2ccc3cc(NC(=O)c4ccc(N5CCOCC5)c(C(F)(F)F)c4)ccc32)ccn1`, the growth is 38.7%.
As for `C#Cc1cccc(NC(=O)Nc2ccccc2NC(=O)CCl)c1`, the growth was -94.1% [8.25 µM] (active).
For `CCOC(=O)Cn1c(=O)c2c(c3ccccc3n2C)n2nnc(-c3ccccc3)c12` the value was 102%; for `C[C@H]1[C@H]2[C@H]3CC[C@@H]4[C@@]5(C)CC[C@H](O)C(C)(C)[C@@H]5CC[C@@]4(C)[C@]3(C)CC[C@]23CO[C@]1(C)[C@@H](C(=O)/C=C\c1cccnc1)C3`, 41.5%; for `NS(=O)(=O)c1ccc(-n2nc(-c3ccc(Cl)cc3)c3ccccc3c2=O)cc1`, 89.2%.
As to `COc1ccc(CN2c3ccccc3Sc3ccccc32)c(F)c1`, the growth was 33.1%.
For `COc1ccccc1/C=C1\Oc2cc(OCCN3CCC(Cc4ccccc4)CC3)ccc2C1=O` the value was 92.1%; for `Oc1ccc(C#CCOc2ccccc2)cc1CNCCN(Cc1ccccn1)Cc1ccccn1`, 9.83% (active).
For `NS(=O)(=O)c1ccc(N=Nc2ccc(-c3nn4cc(-c5ccccc5)nc4s3)cc2)cc1` the value was 101%; for `CCS(=O)(=O)c1ncnc2nc[nH]c12`, 94.1%.
Take `COc1ccc(/C=C/c2c(C(=O)/C=C/c3ccc(Cl)cc3)c(C)nc3ccccc23)cc1`: the growth was 33.7%.
As for `CN(C)CCCNc1nc2ccccc2c2c(=O)c3cc(F)ccc3sc12`, the growth is -53.8% (active).
`CCCCNC(=O)Oc1ccc(/C(=C(\C)c2ccc(Cl)cc2)c2ccc(OCCN3CCCCC3)cc2)cc1`: the growth was 83%.
`Cc1oc2nc[nH]c(=O)c2c1C(=O)/C=C/c1ccc(Br)cc1`: the growth is 13.2%.
With `CCN(CC)CCNc1nc2ccccc2c2c(=O)c3cc(Cl)ccc3sc12`, the growth was 65.4%.
For `C=C1C(=O)O[C@H]2[C@H]1CC/C(COC(=O)CSCC(=O)OC/C1=C/CC[C@@]3(C)O[C@H]3[C@H]3OC(=O)C(=C)[C@@H]3CC1)=C\CC[C@@]1(C)O[C@@H]21` the value was 42.4%; for `CC1=C([Se]CC(OC(=O)[C@@H](CSSC(C)(C)C)NC(=O)OC(C)(C)C)C(=O)NC(C)(C)C)C(=O)c2ccccc2C1=O` (stereo not given in full), -88.1% (active); for `Cc1cccc2c1S/C(=C/c1ccc([N+](=O)[O-])cc1)C2=O`, 72.6%.
The same measure for `N#CC1=C(N)Oc2c(sc3c(Br)cccc23)C1c1ccc([N+](=O)[O-])cc1` (stereo not given): 15.2%.

These data come from PubChem BioAssay (NCI).
